The structures appear in SMILES notation. Values joined by “and” are separate entries in the source; they are usually repeats but may differ in a detail not shown here. Equal values may be shown once. Results filed as inconclusive are left out. Unmarked numbers belong to inactive results. Active and inactive are the calls of the source. Calls come from the whole dose curve; as a rule, active = well fitted curve in the direction sought with a large enough effect; inconclusive = small, poorly fitted or top-dose-only effect, or another doubt; inactive = no such curve, though single readings can be large; an effect the other way counts as inactive or inconclusive.

A word on the viability: it is a read-out of living cells in per cent, often relative to untreated cells.

In experiment [1] the target is Cellular tumor antigen p53 (Homo sapiens) (UniProt P04637). The experiment in a line: Primary qHTS for small molecule compounds that upregulate eGFP-tagged delta133p53alpha (in N-terminal) cells. (AID 2060322).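 For activation: cells pre-induced with doxycycline then dosed without doxycycline; series mostly up to about 56 µM; 0% = DMSO vehicle and 100% = reference activator.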 Note: nearly all actives have a fitted effect of over 75% in size. Note: potency is the fitted concentration of half-maximal effect. The conditions noted are these: NCI-H358 eGFP-delta133p53alpha fluorescence, 24 h; activation: hits give high values. The method in brief:
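NCI-H358 cells pre-induced 24 h with 10 ng/ml doxycycline for eGFP-delta133p53alpha, plated dox-free and exposed 24 h at 37C to titrated compounds. Fixed, Hoechst-stained; gated GFP peak intensity by laser scanning cytometry, normalized to DMSO (0%) and 57.5 uM 5-azacytidine (100%).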
In general terms: In qHTS, concentration-response curves come from the screen itself.

Experiment [2] deals with Aldehyde dehydrogenase, mitochondrial (Homo sapiens) (UniProt P05091). The experiment in a line: qHTS for Inhibitors of the Aldehyde Dehydrogenase Family (ALDH2) Primary screen (AID 2061308).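 Note: plate controls were vehicle for no effect and reference inhibitor for full effect; nearly all actives have a fitted effect of over 55% in size.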
Experiment [3] addresses Retinaldehyde dehydrogenase 3 (Homo sapiens) (UniProt P47895). The experiment in a line: qHTS for Inhibitors of the Aldehyde Dehydrogenase Family (ALDH1A3) Primary screen (AID 2061315).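 Note: plate controls were DMSO vehicle for no effect and reference inhibitor for full effect.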
The nature of experiment [4]: BET inhibitor-based combinations targeting novel dependencies in MECOM-rearranged (r) AML: SET-2 cell line (AID 2202231).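 For viability: plate controls were DMSO treated cells for no effect and wells without cells for full effect.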 Note: nearly all actives have a fitted effect of over 35% in size. Note: potency is the fitted concentration of half-maximal effect. The conditions noted are these: SET-2 AML cells viability, CellTiter-Glo luminescence, 48 h; viability: hits give low values, concentration not given here. A digest of the protocol:
(§1)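 AML cell lines seeded at 500 cells/well, treated with 11-point dose curves for 48 h. Viability by CellTiter-Glo luminescence, normalised to DMSO and empty wells; activity expressed as AUC and per-cell-line Z-transformed AUC.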
(ATP-based viability assays read luminescence as a measure of living cells.)

Experiment [5] can be described thus: BET inhibitor-based combinations targeting novel dependencies in MECOM-rearranged (r) AML: OCI-AML3 cell line (AID 2202232).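 For viability (% of control): series mostly up to about 46 µM; plate controls were DMSO vehicle wells for no effect and wells without cells for full effect.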 Note: nearly all actives have a fitted effect of over 35% in size. Note: potency is the fitted concentration of half-maximal effect. The settings on record: Potency: OCI-AML3 viability. A digest of the protocol:
as §1

A short description of experiment [6]: BET inhibitor-based combinations targeting novel dependencies in MECOM-rearranged (r) AML: MV-4-11 cell line (AID 2202233). Note: nearly all actives have a fitted effect of over 45% in size. Note: potency is the fitted concentration of half-maximal effect. The method in brief: (§2)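 Cells at 500/well were exposed for 48 hr to MIPE v5.0 drugs as 11-point dose curves. Viability was read by CellTiter-Glo luminescence and normalized to DMSO and empty-well controls. Activity was expressed as AUC and per-cell-line Z-AUC.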

Experiment [7] can be described thus: BET inhibitor-based combinations targeting novel dependencies in MECOM-rearranged (r) AML: UCSD-AML1 cell line (AID 2202235).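 For viability (% of control): series mostly up to about 46 µM; plate controls were DMSO vehicle wells for no effect and blank wells for full effect.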 Note: nearly all actives have a fitted effect of over 40% in size. Note: potency is the fitted concentration of half-maximal effect. A digest of the protocol:
as §2

Experiment [8] in a line: BET inhibitor-based combinations targeting novel dependencies in MECOM-rearranged (r) AML: AML-191 cell line (AID 2202236; note: nearly all actives have a fitted effect of over 35% in size; note: potency is the fitted concentration of half-maximal effect;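 for viability (% of control): plate controls were vehicle wells for no effect and wells without cells for full effect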). A digest of the protocol: as §1
A short description of experiment [9]: BET inhibitor-based combinations targeting novel dependencies in MECOM-rearranged (r) AML: AML-194 cell line (AID 2202237; note: nearly all actives have a fitted effect of over 40% in size; note: potency is the fitted concentration of half-maximal effect;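 for viability (% of control): plate controls were vehicle wells for no effect and wells without cells for full effect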). A digest of the protocol:
as §1

The nature of experiment [10]: BET inhibitor-based combinations targeting novel dependencies in MECOM-rearranged (r) AML: HNT-34 cell line (AID 2202234).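 For viability (% of control): plate controls were vehicle wells for no effect and cell-free wells for full effect.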 Note: nearly all actives have a fitted effect of over 35% in size. Note: potency is the fitted concentration of half-maximal effect. The method in brief:
as §2

Sequence of Cellular tumor antigen p53 (Homo sapiens) (P04637 whole entry, looked up): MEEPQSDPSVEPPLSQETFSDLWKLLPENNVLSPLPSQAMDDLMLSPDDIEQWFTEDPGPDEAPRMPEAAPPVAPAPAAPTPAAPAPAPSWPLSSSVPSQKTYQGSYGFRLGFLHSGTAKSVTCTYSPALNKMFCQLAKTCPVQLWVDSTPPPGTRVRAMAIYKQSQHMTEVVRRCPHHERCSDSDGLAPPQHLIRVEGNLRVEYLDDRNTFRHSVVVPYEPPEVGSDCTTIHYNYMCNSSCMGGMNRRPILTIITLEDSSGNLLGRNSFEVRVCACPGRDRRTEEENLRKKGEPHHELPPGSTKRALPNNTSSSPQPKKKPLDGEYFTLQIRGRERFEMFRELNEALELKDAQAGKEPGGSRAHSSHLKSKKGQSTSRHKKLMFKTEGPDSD

As to `CCS(=O)(=O)N1CCN(c2ccc(Nc3ncc(C(N)=O)c(NC4CC4)n3)cc2)CC1`, in experiment [1], the activation was 25.7%. Further, the Potency result in experiment [2] and in experiment [3] was “inactive” each time. The Potency in experiment [4] is 4.17 µM (active); in experiment [5] it was 13.2 µM (active); in experiment [6], 0.417 µM (active); in experiment [7] it was 0.372 µM (active); in [8], 4.68 µM (active); in experiment [9] it was 4.68 µM (active).

In the case of `C[C@@H](NCCCc1cccc(C(F)(F)F)c1)c1cccc2ccccc12`, the activation in experiment [1] is 1.97%. The Potency result in experiment [2] and in experiment [3] was “inactive” each time. For the same compound, the Potency in experiment [4] is 23.5 µM (active); in [5] it was 16.6 µM (active); in experiment [10], 26.3 µM (active).

Take `Nc1ccn([C@@H]2O[C@H](CO)[C@@H](O)C2(F)F)c(=O)n1`: in experiment [1], the activation was -26.8% and -6.68%. In addition, the Potency result in experiment [2] and in [3] was “inactive” throughout. In addition, the Potency in experiment [4] was 0.0235 µM (active); in [5], 0.0105 µM (active); in [6], 0.0059 µM (active); in [7], 0.0186 µM (active); in experiment [8] it was 0.0132 µM (active); in experiment [9], 0.0209 µM (active).

With `Cc1ccccc1C(=O)Nc1ccc(C(=O)N2CCCC(O)c3cc(Cl)ccc32)c(C)c1` (stereo not given), in [1], the activation is 0.83%. The Potency result in [2], in [3], in [5], in experiment [10], in [7] and in [8] was “inactive” throughout. Besides, the Potency result in experiment [9] is “inactive”. In addition, the viability in experiment [4] was 88.6%.

`COc1cc(Nc2c(C#N)cnc3cc(OCCCN4CCN(C)CC4)c(OC)cc23)c(Cl)cc1Cl`: the Potency in [1] is 30.9 µM (active) and 23.9 µM (active); in [4], 16.6 µM (active); in experiment [6], 3.32 µM (active); in [10], 0.59 µM (active); in [7], 8.33 µM (active); in [9], 7.42 µM (active). In addition, the Potency result in [2] and in experiment [3] was “inactive” each time.

As for `CCNC(=O)Nc1ncc(-c2cc(-c3c(C)cc(OC)cc3C)nc(-c3cnccn3)n2)s1`, in [1], the activation is -5.36%. The Potency entry in [2], in experiment [3], in experiment [6], in [10], in experiment [7] and in experiment [8] was “inactive” each time. Further, the Potency entry in experiment [9] was “inactive”. The viability in experiment [4] was 114%.

On to `CCC(=O)N[C@H]1CC[C@H](C(=O)N(C)c2ccc(-c3nc4ccccc4o3)cc2)C1`, for which the activation in experiment [1] is 18%. In addition, the Potency entry in [2], in [3] and in [7] was “inactive” throughout. The viability in experiment [4] is 98.9%. In addition, the figures for the Potency in [5] and in experiment [8] were 18.6 µM (active) and 20.9 µM (active), respectively.

`CC1CCC(n2c3cnccc3c3cnc(Nc4ccc5c(n4)CCN(C(=O)CO)C5)nc32)CC1` (stereo not given): the Potency in experiment [1] was 23.9 µM (active); in experiment [6], 0.152 µM (active); in [9] it was 1.21 µM (active). Moreover, the Potency result in experiment [2] and in experiment [3] was “inactive” in each case. Moreover, the viability in [4] is 105%. For the same compound, in experiment [10], the viability (% of control) was 92.3% [at 8.46 µM].

With `Cc1n[nH]c(C)c1Cc1sc2c(c1C(=O)N1C[C@H](O)CO1)c(=O)n(C)c(=O)n2CC(C)C`, the activation in [1] is 19.3% and -2.33%. The Potency entry in experiment [2], in experiment [3], in [6], in [10], in [7] and in experiment [9] was “inactive” each time. Moreover, in experiment [4], the viability is 111%.

For `Cc1nc(-c2cccnc2)sc1C(=O)Nc1ccccc1-c1cn2c(CN3CCOCC3)csc2n1`, in experiment [1], the activation was 17.9%. In addition, the Potency result in experiment [2], in experiment [3], in experiment [6], in experiment [10], in [8] and in experiment [9] was “inactive” each time. In addition, the viability in [4] was 115%.

On to `COc1cc(OC)c(/C=C/S(=O)(=O)Cc2ccc(OC)c(NCC(=O)O)c2)c(OC)c1`, for which the activation in [1] is 17.9%. The Potency entry in experiment [2] and in experiment [3] was “inactive” each time. Also, the Potency in experiment [4] was 0.296 µM (active); in [6] it was 0.263 µM (active); in [10] it was 0.166 µM (active); in [7] it was 0.263 µM (active); in experiment [8], 0.235 µM (active); in experiment [9], 0.263 µM (active).

As for `NC(=O)c1ccc(N(C(N)=O)c2c(F)cccc2F)nc1-c1ccc(F)cc1F`, the activation in experiment [1] was 24.3% and 1.79%. Moreover, the Potency entry in experiment [2], in [3], in experiment [6], in experiment [10], in experiment [7] and in [8] was “inactive” each time. The Potency result in [9] is “inactive”. In addition, in experiment [4], the viability is 106%.

As for `Cc1c(Cn2c(C)nc3c(C(=O)O)cc(N4CCOCC4)cc32)cccc1C(F)(F)F`, in experiment [1], the activation is -0.853% and -13.4%. Further, the Potency entry in experiment [2], in experiment [3] and in experiment [9] was “inactive” each time. In experiment [4], the viability is 98.9%. Further, the figures for the Potency in [6], in experiment [10] and in experiment [8] were 4.68 µM (active), 5.9 µM (active) and 4.68 µM (active), respectively.

Turning to `Cc1ccn(-c2ccc(-c3ncco3)cc2)c(=O)c1-c1ccc2nc(N)ncc2c1`, the activation in [1] was 28.6%. Besides, the Potency entry in experiment [2] and in experiment [3] was “inactive” in each case. Further, in [4], the viability was 114%. In addition, the figures for the Potency in experiment [6] and in experiment [10] were 6.61 µM (active) and 0.372 µM (active), respectively.

Regarding `COc1cc2ncnc(Oc3cccc(NC(=O)Nc4cc(C(C)(C)C(F)(F)F)on4)c3)c2cc1OC`, the values for the Potency in experiment [1], in experiment [6] and in experiment [10] were 23.9 µM (active), 0.662 µM (active) and 0.209 µM (active), respectively. For the same compound, the Potency result in [2], in experiment [3] and in experiment [9] was “inactive” each time. Moreover, in experiment [4], the viability is 104%.

In the case of `c1ccc(-c2ccc(CNc3nc(-c4ccccn4)nnc3-c3ccccc3)cc2)cc1`, in experiment [1], the activation is -11.7%. The Potency result in experiment [2] and in experiment [3] was “inactive” each time. The Potency in experiment [4] was 2.35 µM (active); in experiment [6] it was 1.18 µM (active); in experiment [10], 1.32 µM (active); in [7], 1.05 µM (active); in experiment [8] it was 0.934 µM (active); in experiment [9], 1.05 µM (active).

Regarding `Cc1cnc(-c2cnc(NCCNc3ccc(C#N)cn3)nc2-c2ccc(Cl)cc2Cl)[nH]1`, in experiment [1], the activation is 9%. Further, the Potency entry in experiment [2], in [3], in experiment [5], in [7] and in [9] was “inactive” throughout. Further, the Potency in experiment [4] is 14.8 µM (active).

These data come from PubChem BioAssay (NCATS).
